Results reported in the supplement of paper PMC6992640.
± gives the standard deviation of the averaged measurements.

What was measured:
Test in all cases: cell viability (% of vehicle); higher = less cytotoxic
Conditions in all cases: 10 µM; 72 h
[1] = system: HCI01 (cells of a triple-negative basal-like breast cancer xenograft)
[2] = system: HCI03 (cells of an ER-positive luminal breast cancer xenograft)
[3] = system: HCI09 (cells of a triple-negative luminal androgen receptor type breast cancer xenograft)
[4] = system: HCI11 (cells of an ER-positive luminal breast cancer xenograft)
[5] = system: HCI13 (cells of an ER-positive luminal breast cancer xenograft)
[6] = system: HCI16 (cells of a triple-negative basal-like breast cancer xenograft)
[7] = system: UCD52 (cells of a triple-negative basal-like breast cancer xenograft)
[8] = system: WHIM2 (cells of a triple-negative basal-like breast cancer xenograft)
[9] = system: WHIM30 (cells of a triple-negative basal-like breast cancer xenograft)
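Further: PDX cells carrying CMV promoter-driven luciferase, viability read as total photon flux per second by IVIS imaging following D-luciferin, vehicle control 0.1% DMSO.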

Row | SMILES | cell viability [1] | cell viability [2] | cell viability [3] | cell viability [4] | cell viability [5] | cell viability [6] | cell viability [7] | cell viability [8] | cell viability [9]
1 | CN1C(C(=O)Nc2ccccn2)=C(O)c2sccc2S1(=O)=O [Tenoxicam] | 122 ± 9.7 | 126 | 114 ± 24 | 89.7 | 64.9 ± 7.4 | 119 | 87.2 ± 4.1 | 123 ± 33 | 159 ± 5.4
2 | CC(=O)O[C@H]1Cc2ccccc2N(C(N)=O)c2ccccc21 [Eslicarbazepine acetate] | 102 ± 12 | 116 | 111 ± 6.7 | 85.7 | 102 ± 11 | 106 | 95.5 ± 1.3 | 102 ± 27 | 94.1 ± 16
3 | O=C1Cc2cc(CCN3CCN(c4nsc5ccccc45)CC3)c(Cl)cc2N1 [Ziprasidone] | 98.1 ± 6.7 | 102 | 82.1 ± 4.3 | 96.1 | 95.4 ± 36 | 67.2 | 86.8 ± 2 | 95.6 ± 6.5 | 100 ± 20
4 | COC(=O)C1=C(C)NC(C)=C(C(=O)OC(C)C)C1c1cccc2nonc12 (stereo unspecified) [Isradipine (Dynacirc)] | 111 ± 18 | 118 | 48.7 ± 41 | 91.9 | 109 ± 6.2 | 117 | 76.2 ± 9.4 | 92.5 ± 11 | 88.7 ± 3.6
5 | CC(C(=O)O)c1ccc2c(c1)CC(=O)c1ccccc1S2 (stereo unspecified) [Zaltoprofen] | 124 ± 32 | 120 | 95.5 ± 26 | 103 | 134 ± 6.7 | 112 | 77.9 ± 11 | 98 ± 13 | 82.8 ± 5.6
6 | Cc1cnc(NC(=O)C2=C(O)c3ccccc3S(=O)(=O)N2C)s1 [Meloxicam (Mobic)] | 104 ± 10 | 125 | 96.1 ± 18 | 102 | 124 ± 5 | 88.8 | 80.5 ± 6.5 | 94 ± 12 | 81.3 ± 13
7 | CNS(=O)(=O)Cc1ccc2[nH]cc(CCN(C)C)c2c1.O=C(O)CCC(=O)O [Sumatriptan Succinate] | 89.3 ± 18 | 110 | 89.6 ± 31 | 82.8 | 81.4 ± 5.5 | 120 | 101 ± 13 | 106 ± 18 | 106 ± 4.2
8 | CN(Cc1cc(Br)cc(Br)c1N)C1CCCCC1.Cl [Bromhexine HCl] | 95.8 ± 14 | 86.3 | 93 ± 6 | 96.3 | 64.9 ± 2.5 | 106 | 73.8 ± 6.8 | 44.5 ± 15 | 108 ± 3.3
9 | CC1OC(n2cc(F)c(=O)[nH]c2=O)C(O)C1O (stereo unspecified) [Doxifluridine] | 67.1 ± 35 | 152 | 89.8 ± 12 | 110 | 104 ± 7.4 | 148 | 93 ± 19 | 102 ± 19 | 175.4 ± 0.91
10 | NC(CO)(CO)CO.O=C(c1ccccc1)c1ccc2n1CCC2C(=O)O (stereo unspecified) [Ketorolac tromethamine salt] | 123 ± 15 | 174 | 146 ± 70 | 102 | 122 ± 26 | 131 | 145.6 ± 0.93 | 130 ± 15 | 116 ± 4.2
11 | CCCCC(C)(O)C/C=C/[C@H]1[C@H](O)CC(=O)[C@@H]1CCCCCCC(=O)OC (mixture of isomers) [Misoprostol] | 95 ± 25 | 120 | 107 ± 12 | 101 | 123 ± 9.4 | 112 | 96.6 ± 8.3 | 93.1 ± 9.9 | 107 ± 4.6
12 | Cc1cncc(CN2CCC(=C3c4ccc(Cl)cc4CCc4cccnc43)CC2)c1.O=C(O)C=CC(=O)O [Rupatadine Fumarate] | 89.8 ± 4.1 | 87.7 | 42 ± 3 | 70.2 | 58.2 ± 9.9 | 109 | 63.1 ± 3.4 | 78 ± 7.6 | 81.2 ± 3.8
13 | COc1cc(CNC(=O)CCCCC=CC(C)C)ccc1O [Capsaicin] | 105 ± 8.6 | 120 | 75.8 ± 1.6 | 90.6 | 101 ± 17 | 82.4 | 78.3 ± 5.6 | 90.1 ± 21 | 108 ± 12
14 | NCC1CCC(C(=O)O)CC1 (stereo unspecified) [Tranexamic Acid] | 118 ± 7.2 | 116 | 94.6 ± 25 | 111 | 74.8 ± 0.96 | 102 | 92.2 ± 5 | 124 ± 17 | 111 ± 16
15 | NC(CC(=O)N1CCn2c(nnc2C(F)(F)F)C1)Cc1cc(F)c(F)cc1F.O.O=P(=O)OO.[HH] (stereo unspecified) [Sitagliptin phosphate monohydrate] | 134 ± 15 | 154 | 94.1 ± 15 | 131 | 135 ± 37 | 135 | 120 ± 3.7 | 115.8 ± 0.55 | 144 ± 14
16 | CCCCOc1cc(C(=O)NCCN(CC)CC)c2ccccc2n1 [Dibucaine] | 94.3 ± 30 | 158 | 95.5 ± 9.9 | 93.9 | 135 ± 2 | 135 | 81.16 ± 0.71 | 95.1 ± 14 | 89.012 ± 0.00099
17 | COc1cc(C)c(C=CC(C)=CC=CC(C)=CC(=O)O)c(C)c1C [Acitretin] | 113 ± 9.7 | 72.4 | 90.9 ± 14 | 86.5 | 83 ± 13 | 76.7 | 130 ± 8.7 | 90.5 ± 16 | 145 ± 42
18 | COc1c(N2CC3CCCNC3C2)c(F)cc2c(=O)c(C(=O)O)cn(C3CC3)c12.Cl (stereo unspecified) [Moxifloxacin HCl] | 132 ± 5.7 | 124 | 97.1 ± 3.3 | 120 | 113 ± 14 | 114 | 133 ± 11 | 92.3 ± 8.9 | 134 ± 16
19 | CC(Cc1cc2c(c(C(N)=O)c1)N(CCCO)CC2)NCCOc1ccccc1OCC(F)(F)F (stereo unspecified) [Silodosin] | 103 ± 7.4 | 99.5 | 106 ± 39 | 127 | 96.6 ± 16 | 117 | 82.5 ± 14 | 98 ± 21 | 94.2 ± 6.5
